# Results published in PubChem BioAssay AID1981 (Southern Research Specialized Biocontainment Screening …, 2009).
# The campaign covered roughly 2,200 compounds. About 480 (22%) were called active. How the calls were made is not given here. A selection follows. Where a call stands in place of a potency, no number is given. Potency and affinity values are given separately.
# Experiment: S. Typhimurium GFP fluorescence dose response in modified counterscreen for PhoP regulon inhibitor project (AID 1981)
# Settings: 4 h; series mostly up to 150 µM
row,SMILES,outcome
1,S=C(Nc1ccc(Cl)c(Cl)c1)N1CCOCC1,inactive
2,COC(=O)CCC(=O)Nc1ccc(Cl)c(Cl)c1,inactive
3,CCC(Sc1ncccc1C(=O)OC(C)C)C(=O)N1CCOCC1 (stereo not given),inactive
4,O=C(CSc1ccc2c(c1)OCCO2)NCCc1ccc(Cl)cc1Cl,inactive
5,CCOC(=O)/C(=C/C=C/c1ccccc1)NC(=O)c1ccccc1,inactive
6,Cc1[nH]c2ccccc2c1/C=N/O,inactive
7,COc1ccc2[nH]c(S(=O)Cc3ncc(C)c(OC)c3C)nc2c1 (stereo not given),inactive
8,Oc1ccc(-c2n[nH]c(=S)n2-c2ccc3c(c2)OCCO3)c(O)c1,inactive
9,Cc1ccc(Nc2nc(CSc3nnc(-c4cccnc4)n3-c3ccccc3F)cs2)cc1,inactive
10,COc1ccc(OC)c(S(=O)(=O)N(C)CC(=O)N2CCc3ccccc3C2)c1,inactive
11,COc1cc(C)nc(Nc2nc(C)c(C(C)=O)s2)n1,inactive
12,COC(OC)c1nc(SCC(=O)Nc2cccc(Cl)c2)ncc1C(=O)O,inactive
13,C#CCn1cc(/C=N/Nc2nc3ccccc3[nH]2)c2ccccc21,inactive
14,CN(c1cccc(Cl)c1)S(=O)(=O)c1cccc(C(=O)Nc2nc3ccccc3[nH]2)c1,inactive
15,CCN(CC)c1ccc(/C=N/NC(=S)NCc2ccccc2)c(O)c1,inactive
16,C(=C\c1ccccc1)/C=N/Nc1nc2ccccc2[nH]1,inactive
17,CN1CCN(S(=O)(=O)c2ccc(-c3ccccc3)cc2)CC1,inactive
18,COc1ccc(C2=Nc3cccc4cccc(c34)N2)cc1,inactive
19,Cc1ccc(CNC(=O)c2cccc(S(C)(=O)=O)c2)cc1,inactive
20,COc1ccc(-c2nnc(SCC(=O)NCc3ccco3)o2)cc1,inactive
21,Cc1ccc(S(=O)(=O)NCCC(=O)OCn2nnc3ccccc3c2=O)cc1,inactive
22,CN1/C(=C/C=N/NC(=O)c2ccc([N+](=O)[O-])cc2)C(C)(C)c2ccccc21,inactive
23,CN1/C(=C/C2CC(=O)N(c3cccc4ccccc34)C2=O)C(C)(C)c2ccccc21 (stereo not given),inactive

row,SMILES,outcome
1,COC(=O)c1cc(C#N)c(Oc2cccc(C)c2C)nc1C,inactive
2,Cc1c(/C=C/C(=O)c2ccccc2)cnn1C,inactive
3,O=C1c2ccccc2C2=Nc3ccccc3SC(c3cccc(F)c3)C12 (stereo not given),inactive
4,Cn1c(N)c(C(=O)COC(=O)C2CCCCC2)c(=O)n(C)c1=O,inactive
5,COc1ccccc1NCCC(=O)OCC(=O)NC1CCCCCC1,inactive
6,O=c1c2ccccc2nc(-c2ccco2)n1-c1nccs1,inactive
7,CNc1nc(Sc2ccccc2)cc(C(F)(F)F)n1,inactive
8,CC(=O)Nc1c(C#N)c(C(C)(C)C)cn1C,inactive
9,CCOC(=O)c1ccc(N2CCN(c3ccc(F)cc3)CC2)c(NC(=O)Nc2cccc(OC)c2)c1,inactive
10,COc1ccccc1-c1c(C#N)c(N)nc2c1CCc1ccccc1-2,inactive
11,CCOC(=O)CSc1nc2c(sc(=S)n2-c2ccccc2)c(=O)n1-c1ccc(OC)cc1OC,inactive
12,CCOC(=O)Cc1ccc2sc(-c3ccccc3)nc2c1,inactive
13,Cc1ccc2cc(C(=O)O)c(C)nc2c1,inactive
14,N/C(=N\OC(=O)Nc1ccc(Cl)cc1)c1ncc(C(F)(F)F)cc1Cl,inactive
15,COc1cccc(C=NCC(C)N=Cc2cccc(OC)c2O)c1O (stereo not given),inactive
16,N#C/C(=C\c1ccc(F)c(F)c1)C(=O)NC1CCCCC1,inactive
17,N#CC(C#N)=c1ccc2c(c1)NC1(CCCCC1)N=2,inactive
18,CCCCn1nnnc1NCc1cc(OC)c(OC)cc1OC,inactive
19,CCCCCCCSc1cc(OC)c(CCN(C)C)cc1OC,inactive
20,COc1ccccc1NS(=O)(=O)c1cc(NC(=S)Nc2cc(C)cc(C)c2)ccc1Cl,inactive
21,COc1ccc(CCNC(=O)c2ccc(CN3CCOCC3)cc2)cc1,inactive
22,CN(C(=S)Nc1ccc(Oc2ccccc2)cc1)c1ccc(O)cc1,inactive
23,O=S(=O)(c1ccccc1)N(CC(O)Cn1c2ccccc2c2ccccc21)c1ccccc1 (stereo not given),inactive

row,SMILES,outcome
1,OCCN(CCO)CC(O)Cn1c2ccccc2c2ccccc21 (stereo not given),inactive
2,CCOC(=O)C1CCCN(S(=O)(=O)c2ccc(Br)c(OC)c2)C1 (stereo not given),inactive
3,Cc1cc(C)nc(N2CCCC(C(=O)Nc3ccc4nc(C)c(C)nc4c3)C2)n1 (stereo not given),inactive
4,Nc1nnc(SCc2ccc3c(c2)OCO3)s1,inactive
5,O=C(c1cn(-c2ccccc2)nc1-c1cccnc1)N1CCCCC1,inactive
6,Cc1cccc(-n2nc3c(c2NC(=O)c2ccco2)CSC3)c1C,inactive
7,O=[N+]([O-])c1nn(-c2cccc(Cl)c2)n(O)c1=NCc1cccnc1,inactive
8,Cc1nc(N2CCN(c3ccccc3)CC2)nc2c1C(=O)CC(C)C2 (stereo not given),inactive
9,Cc1ccccc1NC(=S)NC1CCN(Cc2ccccc2)CC1,inactive
10,CCCCC1(CCCC)C(=O)NC(=Nc2cccc(C)c2)NC1=O,inactive
11,CCn1cc(C(=O)O)c(=O)c2cc(F)c(N3CCN(C(=S)NC(=O)c4ccccc4Cl)CC3)cc21,inactive
12,O=C(Cn1cnc2scc(-c3ccccc3)c2c1=O)N1CCOCC1,inactive
13,Cc1ccccc1-n1nc(-c2ccc(N)cc2)cc1N,inactive
14,N#CCOC(=O)c1sccc1-n1cccc1,inactive
15,COc1ccc(/C=C(\NC(=O)/C=C/c2ccco2)C(=O)NCCc2nc3ccccc3[nH]2)cc1,inactive
16,S=C(NCc1cccnc1)Nc1ccc(Cl)cc1,inactive
17,O=[N+]([O-])c1ccc(Sc2nc3ccccc3o2)c([N+](=O)[O-])c1,inactive
18,COc1ccc(-c2csc(NCc3ccco3)n2)cc1,inactive
19,N#CC1=C(N)SC(N)=C(C#N)C1c1ccc([N+](=O)[O-])cc1,inactive
20,COc1cccc2c(=O)c3c(cnn3C)n(C)c12,inactive
21,COc1ccc(-c2cc(C(=O)O)[nH]n2)cc1OC,inactive
22,Cn1c(-c2ccc(N)cc2)nc2ccccc21,inactive
23,CCC(=O)NC1=C(NC(C)c2ccccc2)C(=O)c2ccccc2C1=O (stereo not given),inactive

row,SMILES,outcome
1,COC(=O)c1sc2ccccc2c1-n1cccc1C(=O)C(=O)Nc1ccc(Cl)cc1,inactive
2,Cn1c(=O)n(CC(=O)Nc2ccccc2)c2ccccc21,inactive
3,COc1ccc(C(=O)Nc2cc(C)ccc2NC(=O)COc2ccccc2)cc1,inactive
4,CCN(Cc1ccccc1)C(=O)CN1C(=S)NC(C)(C)CC1C (stereo not given),inactive
5,CCOC(=O)Cn1nnnc1C(C(C)C)N(Cc1cccs1)Cc1cc2cc(C)ccc2[nH]c1=O (stereo not given),inactive
6,CCN(CC)C(=O)CP(=O)(c1ccccc1)c1ccccc1,inactive
7,Cc1cc(C2=NNC(=NC3CC3)SC2)c(C)n1-c1ccccc1,inactive
8,Nc1cc(N)nc(SCC(=O)Nc2ccc3c(c2)OCCCO3)n1,inactive
9,COc1ccc(C(=O)N2CCN(C(=O)c3ccco3)CC2)cc1OC,inactive
10,CCOC(=O)c1sc2nccc(N(C)C)c2c1N=CNOCc1c(F)cccc1Cl,inactive
11,O=C(CSc1nnc(-c2cccs2)n1-c1ccccc1)NCc1ccc2c(c1)OCO2,inactive
12,COc1cccc(-c2nnc(SCC(=O)Nc3ccc(OC)c(OC)c3)n2N)c1,inactive
13,CCCc1cc(-c2nc(N)ncc2-c2ccc3c(c2)OCCCO3)c(O)cc1OC,inactive
14,CCC(CC)C(=O)Nc1cccc(C(=O)N2CCCC2)c1,inactive
15,CCOC(=O)c1[nH]c2ccccc2c1NC(=O)NC1CCCCC1,inactive
16,CCOC(=O)CCCNC(=O)COC(=O)CCC(=O)c1ccc(F)cc1,inactive
17,Cn1c(-c2ccc3nc(N)sc3c2)nc2cc(N)ccc21,inactive
18,CCOC(=O)COc1ccccc1/C=C\[N+](=O)[O-],inactive
19,COc1cc(C=O)ccc1OCCCOc1ccccc1[N+](=O)[O-],inactive
20,COc1ccc([N+](=O)[O-])cc1NC(=O)C(C)OC(=O)c1ccccc1C(=O)c1ccc(Cl)cc1 (stereo not given),inactive
21,Cc1ccc(S(=O)(=O)N2CCCC2C(=O)OCc2ccco2)cc1 (stereo not given),inactive
22,Cc1nc2c(C(=O)NCCC(C)C)c[nH]n2c(=O)c1Cc1ccccc1F,inactive
23,O=C(CCn1nnc(-c2cccs2)n1)NCc1ccccc1Cl,inactive

row,SMILES,outcome
1,Cc1ccc(CCNC(=O)C2CCCN(S(=O)(=O)c3c(C)noc3C)C2)cc1 (stereo not given),inactive
2,CC(C)Cn1c(-c2ccccc2)nc2ccccc2c1=O,inactive
3,COc1ccc(Cl)cc1C(=O)CSc1nc(N)cc(N)n1,inactive
4,COc1ccc(-c2c/c(=N\c3nc(-c4ccccc4)c(C)s3)c3ccccc3o2)cc1O,inactive
5,Cc1ccccc1OCC(=O)N/N=C/c1ccco1,inactive
6,O=C(N/N=C/c1ccc(F)cc1)c1cc(-c2ccco2)nc2ccccc12,inactive
7,Cc1ccc(NC(=O)CO/N=C(\N)c2nonc2N)cc1,inactive
8,COC(=O)c1ccc(NC(=S)Nc2ccc3ccccc3c2)cc1,inactive
9,Cn1ccnc1SCC(=O)Nc1sccc1C#N,inactive
10,NC1=NC2=C(CCCC2)C2(CCCCC2)S1,inactive
11,CCCCn1c(O)c(C(CC)=Nc2ccc3c(c2)CCC3)c(=O)[nH]c1=O,inactive
12,CC(C)c1ccc(O)c(NC(=O)c2cncc(Br)c2)c1,inactive
13,COc1ccccc1N1CCN(c2ccc(-c3ccccc3)nn2)CC1,inactive
14,Cc1ccccc1Nc1nnc(SCC(=O)NC2CCCc3ccccc32)s1 (stereo not given),inactive
15,Cc1[nH]nc2c1C(c1cc(Br)cs1)C(C#N)=C(N)O2 (stereo not given),inactive
16,CCCOc1ccc(Cn2cnc3ccccc32)cc1,inactive
17,O=C(OCC1COc2ccccc2O1)c1ccccc1F (stereo not given),inactive
18,CN(C)CCOC(=O)Cc1ccc(Cl)cc1,inactive
19,CC(=O)N(Cc1ccc(Cl)cc1)c1cnccn1,inactive
20,C/C(Nc1ccc(F)cc1)=C(/C#N)C(N)=O,inactive
21,Cc1ccc2c(c1)cc(CN(Cc1ccc3c(c1)OCO3)C(=O)c1cnccn1)c1nnnn12,inactive
22,Cc1nnc(NC(=O)CSc2ncnc3scc(-c4ccccc4)c23)s1,inactive
23,O=C(CSc1nnnn1-c1ccccc1)CC(=O)Nc1ccc(Cl)cc1,inactive
